ADAM10 inh: human ADAM10 inhibitors, primary screen, biochemical, QFRET, HTS; Disintegrin and metalloproteinase domain-containing protein 10 (Homo sapiens), O14672; recombinant ADAM10, EDANS/DABCYL FRET peptide cleavage, 3 h; inhibition, % at 7 µM; 370,000 compounds, 0.62% hits;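 active = inhibition above a per-campaign cutoff equal to the mean of compounds falling between control-based bounds plus 3 SD, cut at about 20% in these data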
Target sequence (O14672 214-748 limits assumed): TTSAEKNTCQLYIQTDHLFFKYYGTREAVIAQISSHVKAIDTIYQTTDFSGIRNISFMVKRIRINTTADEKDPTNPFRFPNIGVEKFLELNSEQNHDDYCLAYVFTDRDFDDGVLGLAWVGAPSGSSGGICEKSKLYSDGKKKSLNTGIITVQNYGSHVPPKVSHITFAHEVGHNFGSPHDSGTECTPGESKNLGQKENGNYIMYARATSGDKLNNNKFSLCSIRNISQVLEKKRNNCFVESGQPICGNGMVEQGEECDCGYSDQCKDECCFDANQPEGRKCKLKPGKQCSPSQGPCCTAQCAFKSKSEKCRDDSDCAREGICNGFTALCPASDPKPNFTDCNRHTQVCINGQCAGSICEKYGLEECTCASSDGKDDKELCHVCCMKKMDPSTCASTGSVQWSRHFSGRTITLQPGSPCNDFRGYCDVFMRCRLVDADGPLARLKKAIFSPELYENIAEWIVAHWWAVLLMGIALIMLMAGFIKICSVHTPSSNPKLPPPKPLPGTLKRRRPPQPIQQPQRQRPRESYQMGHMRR
aDG glyco up: activators of alpha-DG glycosylation, primary screen, uHTS, Pro5-aDG cells, AlphaScreen; alpha-DG glycosylation AlphaScreen (IIH6); 0% Pro5, 100% B10-LARGE cell signal; activation, % at 10 µM; 360,000 compounds, 0.22% hits; AID 624168, 2012;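 active = activation of at least 8% versus controls, or a plate z-score of at least 8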;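 also: Pro5 are CHO cells carrying HIG-tagged alpha-DG that lacks glycosylation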
ADAM17 inh: ADAM17 inhibitors, primary screen, biochemical, QFRET | Disintegrin and metalloproteinase domain-containing protein 17 (Homo sapiens), P78536 | recombinant ADAM17, EDANS/DABCYL FRET peptide cleavage | inhibition, % at 6.95 µM | 370,000 compounds, 0.83% hits;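 active = inhibition above the mean of compounds lying between control limits plus 3 SD, set per campaign, cut at about 8.5% in these data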
GRIN3A LBD mod: binders of NR3A ligand-binding domain, primary screen, biophysical, differential scanning fluorimetry, uHTS; Glutamate receptor ionotropic, NMDA 3A (GRIN3A) ligand-binding domain; NR3A LBD differential scanning fluorimetry, Tm shift; 0% = protein alone, 100% = glycine-bound protein; Tm shift relative to glycine control, % at 25 µM; 340,000 compounds, 2.5% hits;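 active = melting temperature shift of at least 10% of the positive control shift, at one fixed dose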
FAS-TE inh: FAS thioesterase domain inhibitors, primary screen, biochemical, fluorescence intensity, uHTS | inhibition, % at 15 µM | recombinant FAS-TE, OMFH fluorogenic substrate, fluorescence endpoint | 360,000 compounds, 0.67% hits | AID 602261, 2012;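 active = compounds whose normalised, plate-corrected inhibition of enzyme fluorescence in the single-dose primary screen is 50% or more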
A number is an active result; - = inactive; . = no result given. A selection: hits, their analogues and other compounds. The true share with any hit is near 4%.

SMILES	ADAM10 inh	aDG glyco up	ADAM17 inh	GRIN3A LBD mod	FAS-TE inh
O=C(Nc1cc(S(=O)(=O)N2CCCCC2)ccc1Cl)c1ccccc1NS(=O)(=O)c1ccc(F)cc1	-	-	-	20.8	-
Cc1cccc(-c2nc(Nc3cccc(O)c3)c3ccccc3n2)c1	-	-	-	32.3	-
COc1ccccc1C(=O)N(CCN(C)C)c1nc2cc(C)cc(C)c2s1	-	-	-	-	-
COc1ccc2[nH]c3c(c2c1)CCN1C(=O)C(CC(=O)NCCCn2ccnc2)C[C@H](C(=O)N2CCOCC2)[C@@]31CCC1CCCC1 (some centres not stated)	-	-	-	-	-
O=C(O)c1cnn2c(C(F)(F)F)cc(-c3ccco3)nc12	-	-	-	-	-
O=c1c2[nH]c3ccccc3c2ncn1Cc1ccco1	-	-	-	-	-
Cc1cc(SCC(=O)N/N=C/c2ccc(O)cc2O)c(C)cc1Br	-	-	-	18	-
Cn1cnnc1Sc1cc(N2CCN(S(=O)(=O)c3ccc(Cl)c(Cl)c3)CC2)ccc1[N+](=O)[O-]	-	-	-	-	-
CC1(C)C2CCC1(C)C(OC(=O)C[n+]1ccccc1)C2 (configuration not stated)	-	-	-	-	-
Cc1ccc(NC(=O)c2cccs2)cc1	-	-	-	-	-
COC(=O)[C@H](C)NC(=O)NCc1ccco1	.	-	.	-	-
COc1ccccc1NS(=O)(=O)c1cc(NC(=S)Nc2cc(C)cc(C)c2)ccc1Cl	-	-	-	20	-
N#C/C(=N\Nc1cccc([N+](=O)[O-])c1)C(=O)c1ccc(Br)cc1	-	-	-	28.5	-
COC(=O)c1c(-c2ccc(SC)cc2)sc2ccc(OC)cc12	-	-	-	13	-
CCOC(=O)Nc1ccc2c(CN(C)Cc3ccc(F)cc3)cc(=O)oc2c1	-	-	-	13.6	-
Oc1ccc(/C=N/Nc2cccc(Cl)n2)c(O)c1	-	-	-	27	-
Cc1cccc(C)c1NC(=O)Nc1nnc([C@H]2C[C@H](O)[C@@H](CO)O2)s1	-	-	-	.	-
COc1ccc(NC(=S)N(CCC(C)C)C2CCN(C(C)C)CC2)cc1Cl	-	-	-	19	-
CCCc1cc(=O)oc2c(C)c(OS(C)(=O)=O)ccc12	-	-	-	16.0	-
CCOC(=O)C1CCCN(c2oc(-c3ccc(F)cc3)nc2C#N)C1 (configuration not stated)	-	-	-	-	-
O=C(Nc1ccccc1)Nc1ccc2c(c1)CCC2	-	-	-	11.4	-
COc1ccc(C2CC(c3cccc(Br)c3)=NN2c2ccc(S(N)(=O)=O)cc2)cc1 (configuration not stated)	-	-	-	27.0	-
C=CCN1CCN(C(=O)c2c(-c3ccccc3)noc2C)CC1	-	-	-	-	-
COc1ccc(CC(=O)Nc2ccc(/C(C)=N/NC(=O)c3cccc([N+](=O)[O-])c3)cc2)cc1	-	-	-	-	-
C=Cc1ccc(Cn2c(C)c(C(=O)NCc3cccc(C(F)(F)F)c3)sc2=O)cc1	-	-	-	.	-
SMILES	ADAM10 inh	aDG glyco up	ADAM17 inh	GRIN3A LBD mod	FAS-TE inh
CC1C[N+](=C2C=C(N3CCOCC3)CC(C)(C)C2)CC(C)O1 (configuration not stated)	-	-	-	-	-
COc1ccc(-c2cn[nH]c2N)cc1OC	-	-	-	-	-
CCCN1C(=O)/C(=C/c2ccco2)SC1=Nc1ccc(OC)cc1	.	-	.	21	-
O=C(N/N=C/c1cc2c(cc1Cl)OCO2)c1cc(-c2ccccc2)n[nH]1	-	-	-	32.4	-
O=C(Nc1ccccc1)Nc1cc([N+](=O)[O-])ccc1F	-	-	-	19.8	-
O=C(O)c1cccnc1	-	-	-	14.3	-
O=C(NNc1c2ccccc2nc2ccccc12)c1ccc(O)cc1O	-	-	-	-	-
Cc1ccc(C(=O)NC2CCCCCCC2)c(Cl)c1	-	-	-	-	-
O=C(Nc1cccc(Cl)c1)ON1CCCCC1	-	-	-	.	-
Cc1ccc(NC(=O)Cn2cnc3ccccc32)cc1C	-	-	-	-	-
Cn1c(O)c(/C=C2\C=Nc3ccccc32)sc1=Nc1ccc(C(=O)O)cc1	-	-	-	-	-
Cc1ccc(N2CC(C(=O)OCC(=O)Nc3ccc(F)cc3F)CC2=O)cc1 (configuration not stated)	-	-	-	-	-
COc1ccc(Cl)cc1NC(=O)COC(=O)Cc1cc(OC)c(OC)c(OC)c1	-	-	-	16.9	-
OC[C@@H]1[C@@H](c2ccc(Cl)cc2)C(c2ccc(F)cc2)=NN1c1ccccc1	-	-	-	30	-
CCOC(=O)c1c(C)[nH]c(C(=O)OCC(=O)Nc2sccc2C(N)=O)c1C	-	-	-	28.6	-
Cc1cccc(C(=O)N=C2SC3CS(=O)(=O)CC3N2c2ccccc2)c1 (configuration not stated)	-	-	-	-	-
CC(C)CC(=O)NC(=S)Nc1nc(-c2ccc(Cl)cc2)cs1	-	-	-	30	-
COc1ccc(/C=N/NC(=O)CCCOc2ccc(Cl)cc2Cl)cc1	-	-	-	16.1	-
O=[N+]([O-])c1cccc(OCCCN2CCC(C(O)(c3ccccc3)c3ccccc3)CC2)c1	-	.	-	.	.
O=C(N/N=C/c1ccc(-c2cccc([N+](=O)[O-])c2)o1)[C@H]1C[C@@H]1c1ccccc1	-	-	-	15	-
Cc1cc(=O)n2[nH]c(SCc3ccccc3Cl)nc2n1	-	-	-	18	-
CC(C)C(NC(=S)NCc1ccccc1)C(=O)O (configuration not stated)	-	-	-	-	-
CCOC(=O)CSc1snnc1C	-	-	-	-	-
COC(=O)c1ccccc1NC(=O)CSc1nc(N)cc(=O)[nH]1	-	-	-	-	-
COCCNC(=S)N/N=C(\C)c1cccc(C(F)(F)F)c1	-	-	-	52	-
COc1ccc(NC(=O)C(c2ccc(C)cc2)N(C)C(=O)CC2NC(=O)NC2=O)cc1 (configuration not stated)	-	-	-	11.9	-
O=C(Nc1ccccc1)Nc1cccc(C(F)(F)F)c1	-	-	-	26.6	-
Cc1ccc2c(C)c(C(=O)N(Cc3cccs3)C3CCS(=O)(=O)C3)oc2c1 (configuration not stated)	-	-	-	-	-
CN(C)Cc1c(C(=O)N/N=C/c2cccc(OCc3c(F)cccc3Cl)c2)nnn1-c1nonc1N	-	-	-	24	-
CCn1cc(S(=O)(=O)NCCc2ccccc2OC)cn1	-	-	-	11	-
